Experimental data taken from the supplement of paper PMC12645437, “Orthogonal IMiD-Degron Pairs Induce Selective Protein Degradation in Cells” (ACS Chemical Biology, 2025).
Over roughly 8,300 sequences, “log2 fold change of degron read counts, EGFP-low vs EGFP+ sorted cells (limma voom), compound-induced degradation” has its median near -1.1; the highest 2% begin near 3.2. For the sample, the highest values were picked, then their nearest neighbours and some sequences at random.

T1: CRBN, Q96SW2
T1 chain: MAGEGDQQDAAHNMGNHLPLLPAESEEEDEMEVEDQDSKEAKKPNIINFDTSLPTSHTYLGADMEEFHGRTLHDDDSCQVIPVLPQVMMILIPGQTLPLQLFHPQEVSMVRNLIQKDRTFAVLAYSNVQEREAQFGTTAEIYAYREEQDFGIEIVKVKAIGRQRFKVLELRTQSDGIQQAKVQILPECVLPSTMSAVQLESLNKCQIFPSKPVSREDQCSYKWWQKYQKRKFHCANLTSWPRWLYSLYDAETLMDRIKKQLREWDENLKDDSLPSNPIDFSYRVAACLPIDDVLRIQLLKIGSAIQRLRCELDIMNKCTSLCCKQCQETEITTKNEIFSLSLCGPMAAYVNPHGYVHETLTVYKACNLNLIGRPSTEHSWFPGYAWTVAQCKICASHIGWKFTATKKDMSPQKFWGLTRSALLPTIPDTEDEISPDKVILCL


Molecular target: T1, CRBN, Q96SW2
Assay: log2 fold change of degron read counts, EGFP-low vs EGFP+ sorted cells (limma voom), compound-induced degradation; higher = more compound-induced degradation of the degron-EGFP fusion; degrons are variants of IKZF1/3 zinc finger 2; compound dose not given here
Settings: Jurkat, 18 h
[1] = compound: compound 19 (5-tert-butyl-thalidomide)
[2] = compound: compound 22 (5-morpholino-thalidomide)
[3] = compound: compound 33 (diphenyl IMiD analogue)
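Note: pooled lentiviral library of zinc finger degron-EGFP fusions in mCherry-positive Jurkat cells, FACS-sorted after compound exposure, with degron abundance counted by next-generation sequencing.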

Row | Sequence | log2 fold change of degron read counts [1] | log2 fold change of degron read counts [2] | log2 fold change of degron read counts [3] | log2 fold change of degron read counts (compound: thalidomide)
1 | FICDICGATFTQKGNLLRHIKL [46F_47I_49D_50I_52G_53A_54T_55F_67L_, Q9UKT9] | -1.39 | 0.332 | 0.735 | -0.113
2 | FKCEQCGAPFTQKGNLLRHIKL [46F_47K_49E_50Q_52G_53A_54P_55F_67L_, Q9UKT9] | -1.28 | -2.18 | -2.55 | -1.19
3 | FVCNICGACFTQKGNLLRHIKL [46F_47V_49N_50I_52G_53A_54C_55F_67L_, Q9UKT9] | -1.18 | 0.539 | 1.63 | 1.37
4 | FFCNQCGRTFTQKGNLLRHIKL [46F_47F_49N_50Q_52G_53R_54T_55F_67L_, Q9UKT9] | -2.31 | -2.17 | -2.54 | -2.59
5 | FCCSVCGHKFTQKGNLLRHIKL [46F_47C_49S_50V_52G_53H_54K_55F_67L_, Q9UKT9] | -2 | -2.26 | -2.77 | -2.04
6 | FWCEICGHIFTQKGNLLRHIKL [46F_47W_49E_50I_52G_53H_54I_55F_67L_, Q9UKT9] | -0.453 | -0.795 | -0.246 | -0.951
7 | FICEICGRIFTQKGNLLRHIKL [46F_47I_49E_50I_52G_53R_54I_55F_67L_, Q9UKT9] | -1.03 | -1.63 | 0.139 | -0.162
8 | FLCEICGRAFTQKGNLLRHIKL [46F_47L_49E_50I_52G_53R_54A_55F_67L_, Q9UKT9] | -1.9 | -2.56 | -1.36 | -1.22
